Several values for one entry are separate records, joined by “and”; a condition that tells them apart may be missing. Identical values can stand only once. In all, about 350,000 compounds went through this assay and about 31,000 (8.9%) were called active. About 15% were inconclusive and are not listed. Calls come from the whole dose curve; as a rule, active = well fitted inhibition curve with a large enough effect; inconclusive = small, poorly fitted or top-dose-only effect; inactive = no such curve, though single readings can be large or run the other way. What follows is part of a selection rich in actives, with near analogues and random picks from the rest. The source holds several records for some structures; these can differ, active in one and inactive in another.
target: Histone-lysine N-methyltransferase EHMT2 (Homo sapiens) (UniProt Q96KQ7); assay: qHTS Assay for Inhibitors of Histone Lysine Methyltransferase G9a; details: G9a H3K9 monomethylation, AlphaScreen, 2 h; series mostly up to 59 µM; activity, negative = inhibition: at the top concentration; note: nearly all actives have a fitted effect of over 75% in size
Sequence (Q96KQ7 913-1193 limits assumed): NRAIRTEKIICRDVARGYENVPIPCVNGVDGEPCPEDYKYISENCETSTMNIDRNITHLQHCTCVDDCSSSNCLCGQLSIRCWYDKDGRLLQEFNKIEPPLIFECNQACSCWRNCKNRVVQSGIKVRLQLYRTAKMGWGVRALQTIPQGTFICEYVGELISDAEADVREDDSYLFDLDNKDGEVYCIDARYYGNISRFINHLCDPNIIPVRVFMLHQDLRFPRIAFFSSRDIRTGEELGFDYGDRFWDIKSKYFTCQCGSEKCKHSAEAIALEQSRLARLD
In short: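 Chemiluminescent proximity detection of H3K9 monomethylation, read after 10 min bead incubation in the dark. Reaction: 20 nM G9a, 500 nM biotin-H3K9 peptide, 20 uM SAM cofactor, 2 h, room temperature, following 15 min enzyme-compound preincubation.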
% is set by controls: 0 for no effect and ±100 for the full control effect; potency is the fitted concentration of half-maximal effect.

Potency, active:
COc1ccc(C2OC(=O)CC2C(=O)NC(C)C)cc1 (stereo unspecified) 28.2 µM
CN(C)C(=O)c1ccc(NC(=O)COC(=O)c2cc3c(s2)CCCCC3)cc1 3.55 µM
COc1cc([N+](=O)[O-])ccc1NC(=S)N1CCN(c2ccccn2)CC1 44.7 µM
Cc1ccc(S(=O)(=O)N2CC(O)C[C@H]2C(=O)OCC(=O)Nc2ccc(N3CCOCC3)cc2)cc1C (stereo partly specified) 50.1 µM
CCOC(=O)CCc1c(C)c2ccc(OCc3nn[nH]n3)c(C)c2oc1=O 50.1 µM
COc1ccc(S(=O)(=O)N2CCN(CC(=O)N3c4ccccc4CC3C)CC2)cc1OC (stereo unspecified) 56.2 µM
COc1ccc(Cl)cc1S(=O)(=O)N1CCN(CC(=O)C(C)(C)C)CC1 44.7 µM
CC(C)CC(=O)N1CCN(Cc2ccccc2Br)CC1 20 µM
CCN(CC(=O)Nc1ccc(S(=O)(=O)N2CCCC2)cc1)CC(=O)Nc1cccc(OC)c1 31.6 µM

Potency, inactive and 22.4 µM (active):
O=C(c1ccc2c(c1)N(Cc1ccc(F)cc1)C(=O)c1ccccc1S2(=O)=O)N1CCN(c2ccccn2)CC1

activity, negative = inhibition, inactive:
Cc1nc2cc3c(cc2s1)OCO3 -0.0764% [at 102 µM]
COc1ccc(CNC(=O)[C@H](Cc2c[nH]c3ccccc23)NC(C)=O)cc1OC -1.89% [at 102 µM]
Cc1cccc(NC(=S)N2CCC(c3nc4ccccc4s3)CC2)c1 30.9% [at 0.501 µM]
CCOC(=O)c1sc2nc(CSCC(=O)OCc3ccc(C(=O)OC)o3)[nH]c(=O)c2c1C -43.1%
CC(=O)Nc1ccc(S(=O)(=O)N2CCN(CCCOc3cc(C)ccc3C)CC2)cc1 -3.97% [at 12.7 µM]
COC(=O)C1=NN(c2ccccc2)C2C(=O)N(c3ccccc3OC)C(=O)C12 (stereo unspecified) -8.07%
CC(C)N(Cc1nnc(-c2ccccc2Br)o1)C(=O)c1cc(Cl)nc2ccccc12 -53.3% [at 12.7 µM]
CNS(=O)(=O)c1cccc(C(=O)NC2CCCc3ccccc32)c1 (stereo unspecified) -3.96% [at 102 µM]
N#C/C(=C/c1ccc(-c2ccccc2[N+](=O)[O-])o1)C(=O)NCCN1CCCCC1 16.8% [at 12.7 µM]
Cc1cccc(NC(=O)Cc2ccc(Br)cc2)n1 12.1% [at 0.501 µM]
CCCCOC(=O)c1ccc(N2C(=O)CC(N3CCN(C/C=C/c4ccccc4)CC3)C2=O)cc1 (stereo unspecified) -21.3% [at 102 µM]
CC(C)c1nnc(NC(=O)C2CC(=O)N(CCc3ccc(F)cc3)C2)s1 (stereo unspecified) -20.7% [at 102 µM]
CCC(=O)N1CCc2cc(Br)cc(S(=O)(=O)CCC(=O)NCc3ccccc3OC)c21 -8.43%
CCCN1CCN(CCCNC(=O)c2ccc3nc(Cc4ccccc4)oc3c2)CC1 4.53%
CCOCc1c(C(=O)N2CCN(Cc3ccc(Br)s3)CC2)oc2ccccc12 16.1% [at 2.33 µM]
CCC(=O)N1c2ccccc2CC1C(=O)N1CCN(c2cccc(OC)c2)CC1 (stereo unspecified) 12.6%
CCOc1ccc2[nH]c(=O)c(CN(Cc3nnnn3Cc3ccccc3)CC3CCCO3)cc2c1 (stereo unspecified) -25.1% [at 102 µM]
O=C(NCc1ccc2c(c1)OCO2)c1ccc(Cl)s1 -27% [at 102 µM]
O=C(CSc1n[nH]c(-c2cccnc2)n1)Nc1ccc(Cl)cc1 27.2% [at 102 µM]
CCc1cc(-c2nnc(SCC(=O)NC3CC3)n2C)cs1 87.8% [at 102 µM]
CN(C)S(=O)(=O)c1cccc(NC(=O)COC(=O)/C=C/c2cccs2)c1 6.05% [at 102 µM]
Cc1cccc(S(=O)(=O)c2cn(Cc3ccccc3)c3cc(N4CCOCC4)c(F)cc3c2=O)c1 -2.93%
CCC(=O)Nc1nc(C)c(C(=O)Nc2cccc(Cl)c2)s1 21.5%
CCC(=O)Nc1cccc(NC(=O)CSc2nnc(-c3ccc(NS(C)(=O)=O)cc3)n2C)c1 -1.1%
O=C(CCc1nc2sc3c(c2c(=O)[nH]1)CCCC3)NCC(=O)Nc1ccccc1Br -4.82% [at 12.7 µM]
OCc1cnc(SCc2ccc(F)cc2)n1Cc1ccc(F)cc1 24.9%
Cc1nnc(SCC(=O)NC2CCCC2)s1 -22.1%
CC1CCN(c2ccc([N+](=O)[O-])cc2C(N)=O)CC1 10.6% [at 102 µM]
Cc1ccccc1-n1c(SCC(=O)NCc2cccs2)nnc1-c1ccncc1 2.97% [at 102 µM]
O=C(COc1ccccc1[N+](=O)[O-])NC1CC1 8.63% [at 102 µM]
O=C(Oc1ccc(F)cc1)N1CCOCC1 21.7%
CCc1ccc(C(=O)N2CCN(S(=O)(=O)c3sc(C(=O)O)c(C)c3C(=O)O)CC2)cc1 10.3% [at 2.33 µM]
COc1ccc(NC(=O)CCCC(=O)c2ccccc2)cc1 23.7% [at 102 µM]
CCOCCn1[nH]c2ccccc2c1=O -9.31% [at 2.33 µM]
CN(CC(=O)Nc1ccc(F)c(F)c1F)C(=O)Cn1cnc2c1c(=O)n(C)c(=O)n2C 25.9% [at 12.7 µM]
COc1ccc([C@H]2CC(=O)C=C(/C=C/c3ccccc3)C2)cc1 -12.4% [at 2.33 µM]
